The structures appear in SMILES notation. Inconclusive results are not listed. The source made the active and inactive calls. How the source made its calls: active means hit-call score of the fitted dose curve at least 0.9, where 1 is the maximum; inconclusive means response in the unintended direction; inactive means score below 0.9.

The nature of the assay: Tanguay_ZF_120hpf_CFIN_legacy: (Legacy) Oregon State University Tanguay Lab 120 Hour Post-fertilization zebrafish Assay for Caudal Fin Malformation (AID 2283649). Here is the method:
Tanguay_ZF_120hpf_legacy is a whole embryo, multiplexed endpoint assay using zebrafish larvae exposed for 120 hours post fertilization on a 96-well plate.Tanguay_ZF_120hpf_CFIN_legacy is one of one assay component(s) measured or calculated from the Tanguay_ZF_120hpf_legacy assay. It is designed to make measurements of zebrafish development as detected with brightfield microscopy of developing zebrafish embryos.Data from the assay component Tanguay_ZF_120hpf_CFIN_legacy was analyzed into 1 assay endpoints. This assay endpoint, Tanguay_ZF_120hpf_CFIN_legacy, was analyzed in the positive analysis fitting direction relative to DMSO as the negative control and baseline of activity. Using a type of morphology reporter, gain-of-signal activity can be used to understand changes in developmentals as they relate to the whole embryo. To generalize the intended target to other relatable targets, this assay endpoint is annotated to the zebrafish development intended target family, where the subfamily is caudal fin morphogenesis.
Zebrafish husbandry: Tropical 5D wild-type adult zebrafish were housed in at an approximate density of 1000 per 100 gallon tank at the Sinnhuber Aquatic Research Laboratory, Oregon State University, Corvallis, OR. Each tank was kept at standard laboratory conditions of 28C on a 14-h light/10-h dark photoperiod in fish water consisting of reverse osmosis water supplemented with a commercially available salt (Instant Ocean). Spawning funnels were placed into the tanks the night prior, and embryos were collected and staged. To increase bioavailability, the chorion was enzymatically removed using pronase (63.6mg/ml, >/= 3.5U/mg, Sigma-Aldrich: P5147) at 4 hours post fertilization (hpf) using a custom automated dechorionator.Chemical exposures: Six hpf dechorionated embryos were placed 1 embryo per well in a 96-well plate prefilled with 90 ul of EM using automated embryo placement systems (AEPS). Ten microliters of each row of dilution plate 2 was added to 2 exposure plates. The final DMSO concentration used was 0.64% (vol/vol). Thirty-two embryos were also exposed to 5uM trimethyltin chloride (positive control). Plates were sealed to prevent evaporation and foil covered to reduce light exposure and kept in a 28C incubator. Embryos were statically exposed until 120 hpf. At 24 hpf, embryos were assessed for photomotor response using a custom photomotor response analysis tool (PRAT) and for developmental toxicity endpoints (MO24: mortality at 24 hpf, DP: developmental progression, SM: spontaneous movement, and NC: notochord distortion). At 120 hpf, locomotor activity was measured using Viewpoint Zebralab and assessed for 18 endpoints. Zebrafish acquisition and analysis program (ZAAP), a custom program designed to inventory, acquire, and manage zebrafish data, was used to collect developmental endpoints as either present or absent (i.e., binary responses were recorded). If mortality occurred for an embryo (at either 24 or 120 hpf), the non-mortality endpoints were not measured.
Take `CCCCC(CC)COC(=O)CCCCC(=O)OCC(CC)CCCC` (stereo not given): the molecule was called inactive.
Turning to `CN1CCC[C@H]1c1cccnc1`, the call was inactive.
Still for that read-out and setting: to `CC(=O)NC1(c2cccc(F)c2)CCN(CC[C@@]2(c3ccc(Cl)c(Cl)c3)CN(c3ccccc3)C(=O)CO2)CC1` belongs “inactive”; to `COc1ccc([N+](=O)[O-])cc1N`, “inactive”.
Regarding `CCC(C)(C)C1CCC(O)CC1` (stereo not given), the call was inactive.
`CCCCC(CC)COC(=O)CCCCC(=O)OCc1ccccc1` (stereo not given): the outcome was inactive.
Take `C[C@@H]1C[C@H]2[C@@H]3CCC4=CC(=O)C=C[C@]4(C)[C@@]3(F)[C@@H](O)C[C@]2(C)[C@@]1(O)C(=O)COP(=O)(O)O`: the result was inactive.
As for `OC1CCC(C2CCCCC2)CC1` (stereo not given), the molecule was classed as inactive.
Regarding `Cc1cc(C)c(O)c(C)c1`, the outcome was inactive.
For `CC(C)(C)CC(C)(C)c1ccc(O)c(-n2nc3ccccc3n2)c1`, the molecule was classed as inactive.
Same read-out and setting: to `C#C[C@]1(O)CC[C@H]2[C@@H]3CCC4=CC(=O)CC[C@@H]4[C@H]3CC[C@@]21C` belongs “inactive”; to `Nc1cccc2c(N)cccc12`, “inactive”; to `NC(=O)N1C(=O)C(C(=O)c2cc(Cl)cs2)c2cc(F)c(Cl)cc21` (stereo not given), “inactive”.
For the molecule `CCCCCCCC(=O)O`, the molecule was classed as inactive.
The AC50 is the concentration at which the activity in the assay is half-maximal. `Cc1cc(CCN2CCN(c3nsc4ccccc34)CC2)cc2c1NC(=O)CC2(C)C`: the AC50 is 6.48 µM (active).
Regarding `CC(=O)CC(C)(C)O`, the molecule was called inactive.
Turning to `CC1=C(/C=C/C(C)=C/C=C/C(C)=C/C(=O)O)C(C)(C)CCC1`, the AC50 was 0.186 µM (active).
In the case of `O=C(O)Cc1cc(I)c(Oc2cc(I)c(O)c(I)c2)c(I)c1`, the molecule was classed as inactive.
The same measure, in the same setting: the same measure for `CC(O)CO` (stereo not given): “inactive”; for `ClC1=C(Cl)C(Cl)(Cl)C(Cl)=C1Cl`: “inactive”; for `CC(C)(C)c1ccc(O)c(C(C)(C)C)c1`: “inactive”.
On to `OC1CCCCC1`, for which the molecule was called inactive.
Consider `COC(=O)CCCCC(=O)OC`, for which the molecule was called inactive.
In the case of `NC(=O)N(O)[C@@H]1C=C[C@H](Oc2cccc(Oc3ccc(F)cc3)c2)C1`, the molecule was called inactive.
The same measure, in the same setting: the same measure for `Cc1oc(-c2ccccc2)nc1CCOc1ccc(C[C@H](Nc2ccccc2C(=O)c2ccccc2)C(=O)O)cc1`: “inactive”.
Take `CCc1ccc(CCOc2ccc(CC3SC(=O)NC3=O)cc2)nc1` (stereo not given): the outcome was inactive.
Take `Oc1cc2ccccc2c2ccccc12`: the AC50 was 36.5 µM (active).
On to `CCCCCCC(=O)O`, for which the molecule was called inactive.
Turning to `c1ccc2c(c1)ccc1ccccc12`, the molecule was classed as inactive.
For `CCCCCCCCOC(=O)CCCCCCCCC(=O)OCCCCCCCC`, the call was inactive.
With `CC[C@H](c1ccc(O)cc1)[C@@H](CC)c1ccc(O)cc1`, the result was inactive.
Take `CCCCCCCCCCCCN1CCCC1=O`: the AC50 was 41 µM (active).
Turning to `c1ccc2cc3c(ccc4ccccc43)cc2c1`, the call was inactive.
On to `CCCCCCCCCCCCCCCS(=O)(=O)Oc1ccccc1`, for which the result was inactive.
The same measure, in the same setting: the same measure for `CN(C)C=O`: “inactive”.
The same measure, in the same setting: the same measure for `CC(C)(C)c1cc(C(C)(C)C)c(O)c(C(C)(C)C)c1`: “inactive”.
For the molecule `c1ccc2c(c1)Cc1ccccc1-2`, the result was inactive.
For `C=C(C)C(=O)OCCC(F)(F)C(F)(F)C(F)(F)C(F)(F)C(F)(F)C(F)(F)F`, the molecule was called inactive.
On the same count and under the same terms, the same measure for `CC#C[C@]1(O)CC[C@H]2[C@@H]3CCC4=CC(=O)CCC4=C3[C@@H](c3ccc(N(C)C)cc3)C[C@@]21C`: “inactive”.
For the molecule `CCCCOCCO`, the molecule was classed as inactive.

For the origin of these results see PubChem BioAssay (EPA / NIEHS).
